These results are taken from PubChem BioAssay AID651640 (Broad Institute, 2012).

Hit rate of the full screen: of about 350,000 compounds, about 6,000 (1.7%) were called active. Inconclusive results (about 5%) are left out. Cut-off read from the data, not from the text of the source: active = CPE inhibition above about 20% (passing the limit was not always enough); inconclusive = no clear call, values can overlap the other calls; tested in BHK-21 cells. What follows is part of a selection rich in actives, with near analogues and random picks from the rest.

This experiment can be described thus: protection of cells from dengue 2 killing – plate reader, single concentration, primary screen (AID 651640).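 Note: 0% = median of neutral control wells and 100% = median of positive control wells.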 Conditions: DENV2-infected cells, cytopathic effect rescue, at 9.99 µM, stronger effect = higher value.
On to `O=C(C[C@@H]1CC[C@H](NS(=O)(=O)c2ccc(F)cc2)[C@@H](CO)O1)NCc1ccccc1F`, for which the CPE inhibition was 1.66% (inactive). The value for `CO[C@@H]1CN(C)C(=O)c2ccc(NS(=O)(=O)c3cn(C)cn3)cc2OC[C@H](C)N(CCC(F)(F)F)C[C@@H]1C` was -5.08% (inactive); that for `CO[C@@H]1CN(C)C(=O)c2cc(NC(=O)c3cnccn3)ccc2OC[C@@H](C)N(CC2CC2)C[C@H]1C` was -5.97% (inactive).

Turning to `O=C(C[C@@H]1CC[C@H](NS(=O)(=O)c2cccc(F)c2)[C@H](CO)O1)N1CCCCC1`, the CPE inhibition is -2.32% (inactive). For `COc1ccc(S(=O)(=O)N[C@@H]2CC[C@H](CC(=O)N3CCc4ccccc4C3)O[C@H]2CO)cc1`, the CPE inhibition is 2.67% (inactive).

As to `C[C@@H]1CCCCO[C@@H](CN(C)Cc2ccc(C(=O)O)cc2)[C@H](C)CN([C@@H](C)CO)C(=O)c2cc(NC(=O)Nc3ccc(C(F)(F)F)cc3)ccc2O1`, the CPE inhibition was 17.1% (inactive). In the case of `C[C@@H]1CN([C@@H](C)CO)C(=O)c2cc(-c3ccccc3F)cnc2O[C@H]1CN(C)C(=O)C1CC1` it was -2.29% (inactive).

Turning to `COc1ccc(C#Cc2cccc(-c3nc(C(=O)O)cc4c3[C@@H](CCO)N(S(=O)C(C)(C)C)C4)c2)cc1OC` (stereo partly specified), the CPE inhibition is 0.722% (inactive).

For `C[C@@H](O)C#Cc1ccc([C@@H]2[C@H]3CN(C(=O)c4ccc5c(c4)OCO5)CCCCN3[C@H]2CO)cc1`, the CPE inhibition was 2.09% (inactive). In the case of `O=c1cc(-c2ccccc2)[nH]c2cc(F)ccc12` it was -7.41% (inactive); in that of `C[C@H]1CN([C@@H](C)CO)C(=O)c2cccc(NC(=O)Nc3ccccc3)c2O[C@@H]1CN(C)C(=O)Nc1cccc2ccccc12`, 13.2% (inactive). Consider `CN1c2ccc(Br)cc2[C@@H]2[C@@H](CCN2C(=O)C2CCCCC2)[C@H]1CO`, for which the CPE inhibition is 8.19% (inactive). In the case of `O=C(NCCCCc1ccccc1)C1CC(c2ccc([N+](=O)[O-])cc2)=NO1` (stereo unspecified) it was 15.1% (inactive); in that of `Cc1ccc(S(=O)(=O)N(CCc2ccccc2)c2ccc3c(c2)C2CC3CCN2C(=O)OCc2ccccc2)cc1` (stereo unspecified), -3.72% (inactive); in that of `CN1c2ccc(-c3ccc(C#N)cc3)cc2[C@@H]2[C@@H](CCN2S(=O)(=O)c2cccc(F)c2)[C@@H]1CO`, 2.27% (inactive). In the case of `COc1ccc2c3c(n(C)c2c1)[C@@H](CO)N(C(C)=O)CC31CCN(Cc2nccs2)CC1` it was -1.04% (inactive). In the case of `C[C@H](CO)N1C[C@H](C)[C@@H](CN(C)C(=O)Nc2cccc3ccccc23)Oc2c(NS(=O)(=O)c3ccccc3)cccc2C1=O` it was 74.2% (active); in that of `C[C@H]1CN([C@@H](C)CO)S(=O)(=O)c2ccc(C#Cc3ccccc3)cc2O[C@@H]1CN(C)C(=O)C1CC1`, 19.8% (inactive). `COCc1cn(CC[C@H]2CC[C@@H](NC(=O)Nc3ccc(OC)cc3)[C@@H](CO)O2)nn1`: the CPE inhibition was 0.762% (inactive). For the compound `C[C@H](CO)N1C[C@H](C)[C@H](CN(C)Cc2cccc(F)c2)Oc2ncc(C#CCN(C)C)cc2C1=O`, the CPE inhibition was -7.01% (inactive). In the case of `C/C=C/c1ccc2c(c1)O[C@@H](CN(C)C(=O)Cc1ccccn1)[C@@H](C)CN([C@H](C)CO)S2(=O)=O`, the CPE inhibition was 3.81% (inactive). The value for `Cc1ccc(O)c(CCc2ccccc2)n1` was 1.33% (inactive); that for `C[C@H]1CCCCO[C@H](CN(C)C(=O)CCC(F)(F)F)[C@@H](C)CN([C@@H](C)CO)C(=O)c2cc(NC(=O)Nc3ccc4c(c3)OCO4)ccc2O1` was -12.5% (inactive). In the case of `N#Cc1c(-c2ccccc2)nc(SCc2cccc(C(F)(F)F)c2)[nH]c1=O` it was -3.77% (inactive). For `Cc1ccc(S(=O)(=O)N(C)C[C@@H]2Oc3ccc(NC(=O)NC4CCCCC4)cc3C(=O)N([C@@H](C)CO)C[C@H]2C)cc1`, the CPE inhibition is 23.4% (active). The value for `OC[C@H]1[C@H](c2ccc(-c3ccccc3F)cc2)[C@H]2CN(Cc3cncnc3)CCCCN21` was 45.6% (active); that for `Cc1ccccc1S(=O)(=O)N1[C@H](C#N)[C@H](c2ccccc2)[C@@H]1CO` was 119% (active). The value for `C[C@H](CO)N1C[C@H](C)[C@H](CN(C)C(=O)Nc2cccc(Cl)c2Cl)OCc2ccccc2-c2ccccc2C1=O` was -3.92% (inactive); that for `C=CCN=C1NC(c2cccc(C(F)(F)F)c2)C(C(=O)OC)=C(C)N1C` (stereo unspecified) was 2.58% (inactive).

Regarding `C[C@@H]1CN([C@@H](C)CO)C(=O)c2cccc(NC(=O)CCCCCC(=O)Nc3ccccc3N)c2O[C@H]1CN(C)C(=O)Nc1cccc2ccccc12`, the CPE inhibition is 20.8% (active). As for `COc1ccc(/C=C/C(=O)c2c(O)cc(OC)cc2OC)cc1`, the CPE inhibition was -8.14% (inactive). In the case of `C/C=C/c1ccc([C@H]2[C@@H](CO)N(C(=O)NCCC)[C@H]2CN(C)C(C)=O)cc1` it was -22.2% (inactive); in that of `CS(=O)(=O)N1[C@@H](C#N)[C@H](c2ccc(C#CC3CCCCC3)cc2)[C@@H]1CO`, -6.42% (inactive); in that of `COCC(=O)N1[C@H](C(=O)N2CCN(C)CC2)[C@@H](CO)[C@@H]2Cn3c(ccc(C4=CCCC4)c3=O)[C@@H]21`, -7.88% (inactive). In the case of `C[C@H](CO)N1C[C@H](C)[C@H](CN(C)Cc2ccncc2)Oc2ccc(NC(=O)Nc3ccc(F)cc3)cc2C1=O` it was -10.5% (inactive); in that of `C[C@@H]1CN([C@H](C)CO)C(=O)c2cc(C#CC3(O)CCCC3)cnc2O[C@H]1CN(C)C(=O)C1CCC1`, 35.8% (active). In the case of `COc1ccc(NC(=O)Nc2ccc3c(c2)CC(=O)N([C@@H](C)CO)C[C@@H](C)[C@@H](CN(C)Cc2ccc(C(F)(F)F)cc2)O3)cc1` it was -24.3% (inactive); in that of `O=C(c1ccccc1F)N1C[C@@H]2[C@H](c3ccccc31)[C@H](CO)N2C(=O)C1CCCC1`, -9.77% (inactive). As to `COc1ccccc1C(=O)NCCC(=O)NCC(c1ccco1)N1CCCCC1` (stereo unspecified), the CPE inhibition is -2.74% (inactive). The value for `O=C(Cc1ccncc1)Nc1ccc2c(c1)[C@@H]1C[C@H](CC(=O)N3CCCCC3)O[C@H](CO)[C@@H]1O2` was -1.67% (inactive); that for `CC(C)CC(COCc1ccc(Cl)cc1)N1CCN(C(=O)c2ccc(C(F)(F)F)cc2)CCC1=O` (stereo unspecified) was 49.9% (active). In the case of `CN(C)C(=O)c1ccc(-c2ccc([C@@H]3[C@@H](CO)N4CCCCN(Cc5cncnc5)C[C@@H]34)cc2)cc1` it was 5.96% (inactive); in that of `Cc1noc(C)c1S(=O)(=O)N(C)C[C@@H]1OCCCC[C@H](C)Oc2ccc(NC(=O)CCC(F)(F)F)cc2C(=O)N([C@H](C)CO)C[C@H]1C`, 18.7% (inactive).

Turning to `C[C@H]1CN([C@@H](C)CO)S(=O)(=O)c2ccc(C#Cc3ccncc3)cc2O[C@@H]1CN(C)C(=O)Nc1ccc2c(c1)OCO2`, the CPE inhibition is 13.3% (inactive). Regarding `C[C@@H]1CCCCO[C@@H](CN(C)C(=O)Nc2ccc(F)cc2)[C@H](C)CN([C@@H](C)CO)C(=O)c2cc(NS(C)(=O)=O)ccc2O1`, the CPE inhibition was -6.59% (inactive). In the case of `COc1ccc(-c2ccc3c(c2)[C@H]2[C@H](CCN2C(=O)c2ccc4c(c2)OCO4)[C@@H](CO)N3)cc1` it was -26.6% (inactive).

In the case of `C[C@H](CO)N1C[C@H](C)[C@@H](CN(C)Cc2ccc(Oc3ccccc3)cc2)Oc2cc(-c3ccncc3)ccc2S1(=O)=O`, the CPE inhibition is -22.7% (inactive). The value for `CCC(=O)N(C)C[C@H]1Oc2cc(C#CCOC)ccc2S(=O)(=O)N([C@H](C)CO)C[C@H]1C` was 77.3% (active). With `O=C(C[C@H]1CC[C@H]2[C@@H](COC[C@H](O)CN2Cc2nccs2)O1)NCc1ccc(Oc2ccccc2)cc1`, the CPE inhibition is 3.47% (inactive). Turning to `O=C(C[C@H]1CC[C@H](NC(=O)C2CCC2)[C@@H](CO)O1)Nc1nccs1`, the CPE inhibition is 0.802% (inactive). On to `OC[C@@H]1[C@H](c2ccc(C3=CCCC3)cc2)[C@H]2CN(Cc3ccncc3)CCCCN12`, for which the CPE inhibition is 41% (active). In the case of `C[C@@H]1CN([C@@H](C)CO)C(=O)c2cc(NC(=O)CCCN(C)C)ccc2O[C@@H](C)CCCCO[C@@H]1CN(C)S(=O)(=O)c1ccc(Cl)cc1` it was -4.63% (inactive); in that of `CC(C)C#Cc1ccc2c(c1)O[C@@H](CN(C)Cc1ccncc1)[C@@H](C)CN([C@@H](C)CO)S2(=O)=O`, -4.86% (inactive). The value for `CCCNC(=O)N1CC2(C1)[C@H](c1ccccc1)[C@@H](CO)N2Cc1cccc(Cl)c1` was -0.258% (inactive); that for `COc1ccc(NC(=O)N(C)C[C@H]2Oc3c(NC(=O)Nc4cccc5ccccc45)cccc3C(=O)N([C@@H](C)CO)C[C@H]2C)cc1` was 18.2% (inactive).

For the compound `COC(=O)C[C@@H]1C=C[C@@H](NS(=O)(=O)c2cccc(OC)c2)[C@@H](CO)O1`, the CPE inhibition is 1.84% (inactive). Turning to `COc1ccc(NC(=O)N(C)C[C@H]2OCCCC[C@H](C)Oc3ccc(NC(=O)c4ccncc4)cc3C(=O)N([C@H](C)CO)C[C@@H]2C)cc1`, the CPE inhibition is 21.4% (active). In the case of `Cc1ccc(C(=O)Oc2ccc(C(=S)N3CCOCC3)cc2)cc1` it was 12.3% (inactive); in that of `C[C@@H]1CN([C@H](C)CO)C(=O)c2cc(N(C)C)ccc2O[C@@H]1CN(C)S(=O)(=O)c1cn(C)cn1`, 70.9% (active); in that of `CO[C@H]1CN(C)C(=O)c2ccc(NS(=O)(=O)c3ccccc3)cc2OC[C@@H](C)N(Cc2nccs2)C[C@@H]1C`, -6.98% (inactive). In the case of `CC(=O)N[C@@H]1CC[C@@H](CCNC(=O)C2CC2)O[C@H]1CO` it was 1.82% (inactive). In the case of `C[C@H]1CN([C@@H](C)CO)C(=O)c2cccc(NC(=O)CCCCCC(=O)Nc3ccccc3N)c2O[C@@H]1CN(C)CC1CCCCC1` it was 1.77% (inactive); in that of `C[C@@H]1CCCCO[C@H](CN(C)Cc2ccc(Cl)c(Cl)c2)[C@H](C)CN([C@@H](C)CO)C(=O)c2cc(NC(=O)CCC(F)(F)F)ccc2O1`, 2.84% (inactive); in that of `C[C@]1(C(=O)NCCc2c[nH]c3ccccc23)C=C[C@@H](Cc2ccccc2)N1C(=O)c1ccccc1`, 40.2% (active). For the compound `COc1ccccc1-c1ccc2n(c1=O)C[C@H]1[C@H](CO)[C@@H](C(=O)N[C@@H](C)c3ccccc3)[C@@H]2N1C`, the CPE inhibition is -8.56% (inactive).

Turning to `C[C@H]1CN([C@@H](C)CO)C(=O)Cc2cc(NC(=O)Nc3cccc4ccccc34)ccc2O[C@@H]1CN(C)S(C)(=O)=O`, the CPE inhibition is -2.56% (inactive).
